Reference: PubChem BioAssay AID651598 (Sanford-Burnham Center for Chemical Genomics, 2012)
Where “and” joins values, the source holds several entries; their conditions need not be identical. Equal values may be shown once.

Each molecule was assayed against Apelin receptor (Homo sapiens) (UniProt P35414) (assay: APJ beta-arrestin recruitment blockade alongside CXCR6 – cell-based, DiscoveRx, panel, CHO-K1, counter-screen for CXCR6 antagonist project, SAR follow-up (AID 651598)). Conditions: CHO-K1 PathHunter beta-arrestin luminescence, antagonist mode; run 4, at 80 µM (top of the series).
Apelin receptor (Homo sapiens), sequence (P35414 whole entry, looked up): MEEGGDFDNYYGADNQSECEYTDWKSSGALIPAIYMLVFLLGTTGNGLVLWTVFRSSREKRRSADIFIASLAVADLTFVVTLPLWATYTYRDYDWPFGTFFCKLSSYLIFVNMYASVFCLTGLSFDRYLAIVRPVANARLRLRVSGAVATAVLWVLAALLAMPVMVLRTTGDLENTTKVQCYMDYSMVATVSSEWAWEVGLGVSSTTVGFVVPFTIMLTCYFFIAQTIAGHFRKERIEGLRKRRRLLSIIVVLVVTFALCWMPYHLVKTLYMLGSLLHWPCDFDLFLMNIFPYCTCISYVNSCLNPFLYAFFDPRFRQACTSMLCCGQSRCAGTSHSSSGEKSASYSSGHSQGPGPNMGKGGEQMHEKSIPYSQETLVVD

Row | Compound | inhibition
1 | COc1cc(C(=O)NC2CC3CCCC(C2)N3CC(=O)Nc2ccccc2)cc(OC)c1OC (stereo not drawn) | 17% and 11.6% and 7.8%
2 | COc1cc(C(=O)NC2CC3CCC(C2)N3CC(=O)Nc2ccccc2)cc(OC)c1OC (stereo not drawn) | -13.5% and 16.7%
3 | COc1cc(C(=O)NC2CCN(CC(=O)Nc3ccccc3)CC2)cc(OC)c1OC | -1.54%
